The nature of experiment [1]: qHTS assay to identify small molecule agonists of the estrogen receptor alpha (ER-alpha) signaling pathway in the presence of an antagonist - cell viability counter screen (AID 1259386).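 Note: series mostly up to about 92 µM; cells exposed to compounds for 22 h at 37 °C before the viability read; nearly all actives have a fitted effect of over 30% in size.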 The method, boiled down:
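Cell viability in VM7Luc4E2 cells (endogenous full-length ER-alpha) measured by CellTiter-Fluor fluorescence in the same wells as the luciferase screen. Cells pre-cultured 5 days in charcoal-stripped serum, then treated 22 h with compounds at 15 concentrations plus 10.0nM ICI-182,780.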
In general terms: qHTS replaces the single test concentration by a dilution series.

Experiment [2] addresses Progesterone receptor (Homo sapiens) (UniProt P06401). As to the kind of experiment: qHTS assay to identify small molecule agonists of the progesterone receptor (PR) signaling pathway (AID 1346784; calls by dose curve; note: nearly all actives have a fitted effect of over 30% in size). An outline of the steps: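 Reporter assay, GripTite PR-UAS-bla HEK 293T cells: 16 hr exposure to DMSO-dissolved compounds at 37C, 5% CO2, in steroid-depleted (2% charcoal-stripped FBS) medium; beta-lactamase measured by FRET fluorescence.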

Experiment [3] shares this target. As to the kind of experiment: qHTS assay to identify small molecule antagonists of the progesterone receptor (PR) signaling pathway (AID 1346795; active = well fitted inhibition curve with a large enough effect in the signal ratio in the repeat runs, not every such curve was filed as active; the % refers to the signal ratio; note: potency is the fitted concentration of half-maximal effect). An outline of the steps:
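Stimulus R5020 at 1 nM final; cells HEK293T PR-UAS-bla; medium with 2% charcoal-stripped FBS; compound exposure 16 hr at 37C, 5% CO2; detection by FRET beta-lactamase substrate, 2 hr, room temperature.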

The nature of experiment [4]: qHTS assay to identify small molecule antagonists of the progesterone receptor (PR) signaling pathway - cell viability counter screen (AID 1346798). Note: series mostly up to about 92 µM; nearly all actives have a fitted effect of over 50% in size. The method, boiled down: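 In the same plates used for the beta-lactamase readout, cell viability of compound- and R5020-treated PR-UAS-bla HEK293T cells (16 hr, 37C) was assessed by CellTiter-Glo luminescence.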
The nature of experiment [5]: qHTS assay to identify small molecule agonists of the progesterone receptor (PR) signaling pathway - cell viability counter screen (AID 1346799; calls by dose curve; note: nearly all actives have a fitted effect of over 45% in size). The method, boiled down: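 Multiplexed viability read: CellTiter-Glo luminescence, 30 min RT, following LiveBLAzer FRET measurement on PR-UAS-bla HEK293T cells exposed to compounds 16 hr.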
Experiment [6] in a line: qHTS assay to identify small molecule antagonists of the TGF-beta/Smad signaling pathway - cell viability counter screen (AID 1346824). Note: nearly all actives have a fitted effect of over 50% in size. An outline of the steps:
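Cytotoxicity counter-screen run in the same wells as the beta-lactamase Smad reporter read: CellTiter-Glo luminescence after 30 min at room temperature. HEK 293T SBE-bla cells had 5 hr compound exposure at 37 C with TGF-beta1 (0.25 ng/mL stock).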

A short description of experiment [7]: qHTS assay to identify small molecule agonists of the TGF-beta/Smad signaling pathway - cell viability counter screen (AID 1346829). Note: top concentration of the series differs between compounds; nearly all actives have a fitted effect of over 45% in size. The method, boiled down:
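Compound-treated SBE-bla HEK 293T cells (5 hr, 37 C) were assessed for viability with CellTiter-Glo in parallel with the reporter read.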

The nature of experiment [8]: qHTS assay to identify small molecule agonists of the TGF-beta/Smad signaling pathway (AID 1346859; active = well fitted activation curve with a large enough effect in the signal ratio in the repeat runs, not every such curve was filed as active; the % refers to the signal ratio; note: series mostly up to about 77 µM). An outline of the steps:
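Screening used HEK 293T SBE-bla cells at 4,000/well. Test agents: 5 hr, 37 C. Detection: FRET substrate, 2 hr RT, then excitation 405 nm with emissions at 460 and 530 nm.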

Experiment [9] deals with Thyrotropin-releasing hormone receptor (Homo sapiens) (UniProt P34981). As to the kind of experiment: qHTS assay to identify small molecule antagonists of the thyrotropin-releasing hormone receptor (TRHR) signaling pathway (AID 1346877; active = well fitted inhibition curve with a large enough effect in the repeat runs, not every such curve was filed as active; note: series mostly up to about 51 µM). The method, boiled down: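 TRHR-expressing HEK293 cells loaded with calcium dye for 2 h at 37 C; compounds pre-incubated 5 min at room temperature before TRH challenge at 1 nM final. Intracellular calcium fluorescence read kinetically for 3 min; 15 concentrations in triplicate.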

For experiment [10] the target is unchanged. As to the kind of experiment: qHTS assay to identify small molecule agonists of the thyrotropin-releasing hormone receptor (TRHR) signaling pathway (AID 1346891; calls by dose curve; note: series mostly up to about 58 µM). An outline of the steps: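 Readout was intracellular calcium fluorescence in TRHR-Hek293 cells. Cells were incubated 18 h, dye-loaded 2 h at 37 °C, and treated with compound in agonist mode.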

Experiment [11] in a line: Human pregnane X receptor (PXR) small molecule agonists, qHTS cell viability counter screen (AID 1346977). Note: nearly all actives have a fitted effect of over 50% in size. An outline of the steps: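 In each well, the PXR reporter HepG2 line was checked for viability: CellTiter-Fluor reagent added 23hr post-dosing, fluorescence read after 1hr incubation at 37C.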
Experiment [12] in a line: Caspase-3/7 induction in HepG2 cells by small molecules, qHTS assay (AID 1346978). Note: nearly all actives have a fitted effect of over 15% in size. The method, boiled down:
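Caspase-3/7 induction was measured by Caspase-Glo 3/7 luminescence (30 min, room temperature) after a 17 hr compound exposure of wild-type HepG2 cells seeded at 2,000 per well and pre-incubated 5 hr.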

A short description of experiment [13]: Caspase-3/7 induction in CHO-K1 cells by small molecules, qHTS cell viability counter screen (AID 1346979). Note: nearly all actives have a fitted effect of over 35% in size. Note: potency is the fitted concentration of half-maximal effect. An outline of the steps:
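Following a 5hr settling period, CHO-K1 cells at 1,500 per well received DMSO-dissolved compounds. Cell viability was quantified 16hr later by CellTiter-Fluor fluorescence, measured after 1hr with reagent at 37C.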

A short description of experiment [14]: Caspase-3/7 induction in CHO-K1 cells by small molecules, qHTS assay (AID 1346980). Note: nearly all actives have a fitted effect of over 15% in size. The method, boiled down:
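Luminescent Caspase-Glo 3/7 read (30min, room temperature) quantified apoptosis induction. Cells were wild-type CHO-K1, treated with compound for 17hr at 37 C and 5% CO2.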

Experiment [15] in a line: Caspase-3/7 induction in HepG2 cells by small molecules, qHTS cell viability counter screen (AID 1346981). Note: series mostly up to about 92 µM; nearly all actives have a fitted effect of over 30% in size. The method, boiled down:
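Wild-type HepG2 cells, 2,000/well, settled 5 hr at 37 C, 5% CO2 before compound addition. Viability read by CellTiter-Fluor fluorescence, reagent added after 16 hr compound exposure, then 1 hr at 37C, in the same wells as the caspase read.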

Experiment [16] addresses Nuclear receptor subfamily 1 group I member 2 (Homo sapiens) (UniProt O75469). As to the kind of experiment: Human pregnane X receptor (PXR) small molecule agonists, qHTS assay (AID 1346982). Note: nearly all actives have a fitted effect of over 35% in size. An outline of the steps:
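PXR-Luc HepG2 reporter cells (CYP3A4-driven luciferase) in 5% charcoal-stripped FBS medium, plated 5 h before compound addition, then treated 24 h at 37C. Luciferase read by ONE-Glo luminescence after 30 min at room temperature.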

The target in experiment [17] is Cytochrome P450 2D6 (Homo sapiens) (UniProt P10635). Put plainly: Cytochrome P450 Family 2 Subfamily D Member 6 (CYP2D6) small molecule antagonists: luciferase reporter qHTS assay (AID 1671196). Note: nearly all actives have a fitted effect of over 50% in size. Note: potency is the fitted concentration of half-maximal effect. The method, boiled down: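 Cell-free P450-Glo system: CYP2D6 with proluciferin substrate was pre-incubated with compound for 10 min, then reacted with NADPH regeneration for 1 h at room temperature. Luciferin product was detected after 20 min, and data were reported as relative luminescence units.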

Experiment [18] addresses Nuclear receptor subfamily 1 group I member 2 (Rattus norvegicus) (UniProt Q9R1A7). Put plainly: Rat pregnane X receptor (rPXR) activation by small molecules, qHTS assay (AID 1346983). Note: nearly all actives have a fitted effect of over 20% in size. The following applies: rPXR luciferase reporter cells, One-Glo luminescence, 24 h; max activation: stronger effect = higher value. The method, boiled down:
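Luminescent readout (One-Glo luciferase, 30 min room temperature) followed 24 hr compound treatment at 37 C of rPXR cells plated 2,000 per well and preincubated 5hr; qHTS format with compounds delivered in DMSO.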

In experiment [19] the target is Nuclear receptor subfamily 1 group I member 2 (Homo sapiens) (UniProt O75469). Put plainly: CYP3A4 induction through human pregnane X receptor (PXR) by small molecules, qHTS assay (AID 1346984). Note: nearly all actives have a fitted effect of over 40% in size. An outline of the steps:
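DPX-2 HepG2 cells carrying a PXR response element and CYP3A4-promoter luciferase construct, treated with compounds 24 hr at 37C. Then P450-Glo CYP3A4 Luciferin-IPA substrate (3uM final) for 3 hr at 37C, One-Glo added, luminescence read.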

Experiment [20] shares this target. Put plainly: Human pregnane X receptor (PXR) activation by small molecules, qHTS assay (AID 1346985). Note: nearly all actives have a fitted effect of over 40% in size. The method, boiled down: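 DPX-2 cells (HepG2 co-transfected with a PXR response element and a CYP3A4-promoter luciferase construct) were seeded at 2,000 per well, rested 5 hr at 37C, then exposed to DMSO-dissolved compounds for 24 hr. Activation was read as luciferase luminescence.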

Each structure is given as a SMILES string. Where “and” joins values, the source holds several entries; their conditions need not be identical. Equal values may be shown once. Records with an inconclusive call do not appear. Some structures have more than one record in an assay (separate samples or runs), and their calls can disagree. Calls of active or inactive are those of the source. Unless noted, calls come from the whole dose curve; as a rule, active = well fitted curve in the direction sought with a large enough effect in the repeat runs; inconclusive = weak or mixed curves; inactive = no such curve, though single readings can be large; an effect the other way counts as inactive or inconclusive.
% is set by controls: 0 for no effect and ±100 for the full control effect.

Chain of Cytochrome P450 2D6 (Homo sapiens) (P10635 whole entry, looked up): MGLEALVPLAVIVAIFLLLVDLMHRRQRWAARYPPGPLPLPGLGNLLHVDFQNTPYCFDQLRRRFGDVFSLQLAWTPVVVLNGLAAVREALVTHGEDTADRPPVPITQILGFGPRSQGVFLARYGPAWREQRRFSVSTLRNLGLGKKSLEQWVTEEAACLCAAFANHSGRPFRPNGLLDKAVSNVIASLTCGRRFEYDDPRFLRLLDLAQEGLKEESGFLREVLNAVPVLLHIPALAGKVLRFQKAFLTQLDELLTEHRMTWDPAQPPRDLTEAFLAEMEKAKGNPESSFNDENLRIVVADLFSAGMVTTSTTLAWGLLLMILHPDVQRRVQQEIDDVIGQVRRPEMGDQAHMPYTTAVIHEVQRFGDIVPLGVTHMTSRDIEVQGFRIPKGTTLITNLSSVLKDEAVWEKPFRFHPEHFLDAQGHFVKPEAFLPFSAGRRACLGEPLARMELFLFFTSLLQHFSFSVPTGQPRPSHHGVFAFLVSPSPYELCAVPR
Chain of Thyrotropin-releasing hormone receptor (Homo sapiens) (P34981 whole entry, looked up): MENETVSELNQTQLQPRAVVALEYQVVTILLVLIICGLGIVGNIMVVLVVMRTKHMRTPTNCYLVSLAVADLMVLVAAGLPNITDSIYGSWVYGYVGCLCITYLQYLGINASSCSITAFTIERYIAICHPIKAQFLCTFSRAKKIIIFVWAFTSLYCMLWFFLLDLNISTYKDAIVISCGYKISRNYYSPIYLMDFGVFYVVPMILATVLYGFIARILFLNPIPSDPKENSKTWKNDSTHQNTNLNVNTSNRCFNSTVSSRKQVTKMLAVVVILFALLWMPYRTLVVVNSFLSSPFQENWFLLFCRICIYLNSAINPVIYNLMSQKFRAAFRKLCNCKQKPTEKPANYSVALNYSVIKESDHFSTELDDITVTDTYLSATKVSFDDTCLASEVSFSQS
Chain of Nuclear receptor subfamily 1 group I member 2 (Homo sapiens) (O75469 whole entry, looked up): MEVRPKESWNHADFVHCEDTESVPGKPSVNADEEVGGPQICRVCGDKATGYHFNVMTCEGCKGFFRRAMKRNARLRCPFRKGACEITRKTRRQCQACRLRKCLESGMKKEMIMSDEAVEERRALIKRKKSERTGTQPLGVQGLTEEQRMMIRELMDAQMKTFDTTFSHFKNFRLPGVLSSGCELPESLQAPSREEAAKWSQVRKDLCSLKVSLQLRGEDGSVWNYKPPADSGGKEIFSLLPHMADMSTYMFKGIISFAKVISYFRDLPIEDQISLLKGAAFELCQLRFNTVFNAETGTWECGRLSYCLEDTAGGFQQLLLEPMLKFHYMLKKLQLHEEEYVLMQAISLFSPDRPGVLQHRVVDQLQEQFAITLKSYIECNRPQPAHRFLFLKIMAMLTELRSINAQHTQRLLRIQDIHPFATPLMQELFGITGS
Chain of Progesterone receptor (Homo sapiens) (P06401 whole entry, looked up): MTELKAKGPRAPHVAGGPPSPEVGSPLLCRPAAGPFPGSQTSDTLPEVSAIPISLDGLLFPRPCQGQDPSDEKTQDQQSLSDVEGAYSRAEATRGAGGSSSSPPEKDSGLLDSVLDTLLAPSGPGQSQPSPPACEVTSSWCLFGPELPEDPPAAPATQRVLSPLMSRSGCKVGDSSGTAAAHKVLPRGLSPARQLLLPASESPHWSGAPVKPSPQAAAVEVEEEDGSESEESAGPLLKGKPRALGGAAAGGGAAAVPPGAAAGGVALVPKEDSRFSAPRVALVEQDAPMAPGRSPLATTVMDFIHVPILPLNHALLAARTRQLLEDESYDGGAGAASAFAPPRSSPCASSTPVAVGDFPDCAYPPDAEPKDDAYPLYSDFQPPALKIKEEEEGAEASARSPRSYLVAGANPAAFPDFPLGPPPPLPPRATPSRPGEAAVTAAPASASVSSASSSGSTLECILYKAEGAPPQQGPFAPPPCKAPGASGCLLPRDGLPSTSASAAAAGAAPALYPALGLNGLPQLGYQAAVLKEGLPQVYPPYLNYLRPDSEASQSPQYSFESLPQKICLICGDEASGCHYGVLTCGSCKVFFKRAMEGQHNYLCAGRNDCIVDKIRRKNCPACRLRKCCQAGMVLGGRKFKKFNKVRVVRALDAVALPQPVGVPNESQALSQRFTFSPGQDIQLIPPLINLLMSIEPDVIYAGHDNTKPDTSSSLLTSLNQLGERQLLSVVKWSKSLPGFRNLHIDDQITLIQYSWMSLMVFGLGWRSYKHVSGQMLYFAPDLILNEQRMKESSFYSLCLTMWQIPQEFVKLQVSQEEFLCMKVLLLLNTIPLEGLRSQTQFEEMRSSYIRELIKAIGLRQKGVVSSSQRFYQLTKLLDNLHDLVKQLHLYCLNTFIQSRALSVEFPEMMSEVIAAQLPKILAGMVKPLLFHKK
Chain of Nuclear receptor subfamily 1 group I member 2 (Rattus norvegicus) (Q9R1A7 whole entry, looked up): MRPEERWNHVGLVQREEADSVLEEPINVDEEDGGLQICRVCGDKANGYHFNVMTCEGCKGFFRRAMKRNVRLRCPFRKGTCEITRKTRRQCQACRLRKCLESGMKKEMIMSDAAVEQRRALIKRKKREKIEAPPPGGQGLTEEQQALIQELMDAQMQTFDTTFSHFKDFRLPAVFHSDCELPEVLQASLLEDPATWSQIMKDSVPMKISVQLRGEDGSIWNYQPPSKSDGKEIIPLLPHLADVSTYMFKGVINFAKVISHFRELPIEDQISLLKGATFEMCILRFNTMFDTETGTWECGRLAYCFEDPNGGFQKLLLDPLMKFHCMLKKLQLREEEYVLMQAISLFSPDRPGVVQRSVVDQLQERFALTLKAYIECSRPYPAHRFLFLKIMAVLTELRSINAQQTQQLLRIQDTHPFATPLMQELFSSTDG

In the case of `O=C(O)CCCCC1CCSS1` (stereo not given), the Potency result in experiment [1], in [2], in experiment [3], in experiment [4], in [5] and in experiment [6] was “inactive” in each case. Moreover, the Potency entry in [7], in [10], in experiment [11], in experiment [12], in [13] and in [15] was “inactive” each time. Besides, the Potency result in experiment [16] and in experiment [17] was “inactive” throughout. Besides, the outcome in experiment [8], in experiment [9] and in experiment [14] was inactive.

On to `Cn1cnc2c1c(=O)[nH]c(=O)n2C`, for which the Potency entry in [1], in experiment [2], in experiment [3], in experiment [4], in experiment [5] and in experiment [6] was “inactive” each time. Besides, the Potency entry in experiment [7], in experiment [10], in experiment [11], in [12], in experiment [13] and in experiment [15] was “inactive” each time. Also, the compound was called inactive in experiment [8], in experiment [9] and in [14].

Consider `CCCCCCCCOc1ccc(C(=O)c2ccccc2)c(O)c1`, for which the Potency entry in [1], in experiment [2], in [3], in experiment [4], in experiment [5] and in experiment [6] was “inactive” in each case. The Potency entry in experiment [7], in experiment [10], in experiment [11], in experiment [12], in [13] and in experiment [15] was “inactive” throughout. Further, the Potency result in experiment [16], in [19], in [20] and in experiment [17] was “inactive” in each case. For the same compound, the compound was called inactive in [8] and in [14]. For the same compound, the max activation in experiment [18] is -2.91% (inactive).

Consider `C[C@]12CC[C@@H]3c4ccc(O)cc4C[C@@H](CCCCCCCCCS(=O)CCCC(F)(F)C(F)(F)F)[C@H]3[C@@H]1CC[C@@H]2O` (stereo not given in full), for which the Potency result in experiment [1], in experiment [2], in [4], in experiment [5], in experiment [6] and in experiment [7] was “inactive” each time. In addition, the Potency entry in experiment [10], in experiment [11], in experiment [15] and in experiment [17] was “inactive” throughout. The Potency in [3] is 1720 nM (active). For the same compound, the outcome in [8], in experiment [9] and in [14] was inactive.

With `CC(=O)c1ccc(S(=O)(=O)NC(=O)NC2CCCCC2)cc1`, the Potency result in experiment [1], in experiment [2], in experiment [3], in [4], in [5] and in [6] was “inactive” each time. Further, the Potency result in experiment [7], in experiment [10], in experiment [11], in experiment [12], in [13] and in [15] was “inactive” each time. In addition, the Potency result in experiment [16] is “inactive”. Further, the outcome in experiment [8], in [9] and in experiment [14] was inactive. Also, the Potency in experiment [17] is 31.6 µM (active) and inactive.

In the case of `COc1ccccc1O`, the Potency result in experiment [1], in experiment [2], in [3], in experiment [4], in [5] and in experiment [6] was “inactive” each time. In addition, the Potency result in experiment [7], in experiment [10], in experiment [11], in experiment [12], in experiment [13] and in experiment [15] was “inactive” each time. The Potency result in [16], in experiment [19], in [20] and in [17] was “inactive” in each case. In addition, the compound was classed as inactive in experiment [8] and in [14]. Further, the max activation in experiment [18] is -3.23% (inactive).

As for `COc1cc(O)c(C(=O)c2ccccc2)cc1S(=O)(=O)O`, the Potency result in experiment [1], in experiment [2], in experiment [3], in experiment [4], in [5] and in experiment [6] was “inactive” each time. Also, the Potency result in experiment [7], in [10], in [11], in experiment [15], in experiment [16] and in experiment [19] was “inactive” in each case. Also, the Potency result in experiment [20] and in [17] was “inactive” throughout. Also, the outcome in experiment [8], in experiment [9] and in experiment [14] was inactive. Besides, the Potency result in [13] is “inactive and 13.3 µM (active)”. Besides, in [18], the max activation was -1.72% (inactive).

These data come from PubChem BioAssay (Tox21).
